The campaign covered roughly 2,300 compounds. About 1,200 (52%) were called active. Not shown: some 34% with an inconclusive outcome. The call rests on the fitted dose curve; in most records, active means well fitted inhibition curve with a large enough effect; inconclusive means small, poorly fitted or top-dose-only effect, or effect the other way; inactive means no such curve, though single readings can be large or run the other way. The set was probably picked from earlier hits. This is one part of the list.
Experiment: Confirmation screen for delayed death inhibitors of the malarial parasite plastid, 48 hour incubation; further: nearly all actives have a fitted effect of over 65% in size
Details: P. falciparum-infected erythrocytes, luciferase growth; series mostly up to 28.7 µM; activity change, negative = inhibition: at the top concentration
Method in brief: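 Erythrocytes infected with luciferase-expressing P. falciparum (2% hematocrit, 0.1% parasitemia) incubated with compounds 48 hours at 37 C, 5% CO2, in RPMI/Albumax. Growth inhibition scored as reduced luminescence after detection reagent.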
For `CCOC(=O)C(CC)(CC)C(=O)/C=C/c1ccc(Br)cc1`, the Potency was 10 µM (active).
For `ClC(/C=N/n1cnnc1)=C/c1ccccc1`, the Potency was 14.1 µM (active).
With `CC1CCN(C(=O)Cn2cc(C(=O)c3ccco3)c3ccccc32)CC1` the Potency was 14.1 µM (active).
In the case of `COc1ccc(CCNC(=O)C(=O)NCC2OCCN2S(=O)(=O)c2ccc3c(c2)OCCO3)cc1OC` (stereo not given), the Potency is reported as 11.2 µM (active).
In the case of `CC(C)N1CCc2c(sc(NC(=S)NC(=O)c3ccccc3)c2C#N)C1`, the Potency is reported as 10 µM (active).
With `CN(CCOc1ccccc1)C(=O)C1CCC(=O)N(CCN2CCOCC2)C1` (stereo not given) the “activity change, negative = inhibition” value was -9.41% (inactive).
In the case of `Cn1c2ccccc2c(=O)c2ccc(C#Cc3ccc(N)cc3)cc21`, the Potency is reported as 12.6 µM (active).
For `Nc1cc[n+](CC(=O)c2ccc3c(c2)OCCO3)cc1`, the Potency was 7.08 µM (active).
In the case of `COc1ccc(-c2nnc3ccc(SCC(=O)Nc4nc5ccc(C)cc5s4)nn23)cc1OC`, the Potency is reported as 1.26 µM (active).
With `CCOC(=O)c1cnc2ccccc2c1NCCc1ccc(OC)c(OC)c1` the Potency was 11.2 µM (active).
In the case of `CC(=O)N1c2ccc(S(=O)(=O)NCCC(=O)NC3CCCC(C)C3C)cc2CC1C` (stereo not given), the Potency is reported as 15.8 µM (active).
With `COc1ccc2nc3cc(Cl)ccc3c(Nc3cc(C(C)C)c(O)cc3C)c2c1` the Potency was 0.0224 µM (active).
With `C=CCNC(=O)c1onc(CSc2ccccc2CC)c1C(=O)O` the “activity change, negative = inhibition” value was -13.2% (inactive).
For `Cn1c(CCN2CCCC2)nc2cc(NS(=O)(=O)c3ccc(Cl)cc3)ccc21`, the Potency was 11.2 µM (active).
For `Cc1cc(C)c(NC(=O)c2cccc3c2C(=O)N(C2CCCCC2)C3)c(C)c1`, the Potency was 10 µM (active).
For `CCOC(=O)c1c(NC(=O)CSc2c[nH]c3ccccc23)sc2c1CCCC2`, the Potency was 14.1 µM (active).
For `O=C(Nc1ccc(N2CCCCC2)c(Cl)c1)c1cccnc1`, the Potency was 11.2 µM (active).
In the case of `CC[C@H]1OC(=O)[C@H](C)[C@@H](O[C@H]2C[C@@](C)(OC)[C@@H](O)[C@H](C)O2)C(C)[C@@H](O[C@@H]2O[C@H](C)C[C@H](N(C)C)[C@@H]2O)[C@](C)(OC)C[C@@H](C)C(=O)[C@H](C)[C@@H](O)[C@]1(C)O` (stereo not given in full), the “activity change, negative = inhibition” value is reported as -15.5% (inactive).
For `Cc1ccc(-c2csc3nc[nH]c(=O)c23)cc1`, the “activity change, negative = inhibition” value was -1.08% (inactive).
For `Cc1cc(NC(=O)COC(=O)c2ccccc2S(=O)(=O)N(C)c2ccccc2)no1`, the Potency was 8.91 µM (active).
For `CCCCCCC1C(C#N)=C(N)OC2=C1C(=O)CCC2` (stereo not given), the “activity change, negative = inhibition” value was -17.8% (inactive).
With `NC(=O)C1CCN(CC(=O)Nc2cccc(C(=O)Nc3cccc(C(F)(F)F)c3)c2)CC1` the Potency was 2 µM (active).
With `O=C1CSC(c2cccnc2)N1CCc1ccccn1` (stereo not given) the “activity change, negative = inhibition” value was -11.4% (inactive).
With `Cn1nnnc1Sc1ncnc2scc(-c3cccs3)c12` the Potency was 12.6 µM (active).
For `Cc1ccc(NC(=O)COc2ccccc2C#N)cc1S(=O)(=O)N1CCCCCC1`, the Potency was 14.1 µM (active).
In the case of `O=C(CNC(=O)c1cccc(S(=O)(=O)N2CCc3ccccc32)c1)Nc1ccc(F)c(F)c1F`, the Potency is reported as 12.6 µM (active).
With `COc1ccc2c(C)c(CCC(=O)NC3CC3)c(=O)oc2c1C` the Potency was 3.98 µM (active).
With `CN(CCC#N)C(=O)COC(=O)c1ccc2[nH]c3c(c2c1)CCCC3` the “activity change, negative = inhibition” value was -8.6% (inactive).
With `Cc1ccc(NC(=O)c2nnn(CC(=O)Nc3ccc4c(c3)OCO4)c2N)cc1C` the “activity change, negative = inhibition” value was -13.9% (inactive).
With `CC(C)NC(=O)c1onc(CSc2ccc(C(C)C)cc2)c1C(=O)O` the “activity change, negative = inhibition” value was -21.4% (inactive).
With `NC(=O)CC(NC(=O)Cc1ccc(Br)cc1)c1ccc(NC2CC3CCC2C3)c([N+](=O)[O-])c1` (stereo not given) the Potency was 15.8 µM (active).
For `CC1(C)CC(=O)C2=C(C1)OC1=C(C(=O)CC(C)(C)C1)C2c1ccc(O)cc1O`, the Potency was 7.08 µM (active).
With `COc1ccccc1N1CCN(C2CCCN(Cc3ccc(Cl)cc3)C2)CC1` (stereo not given) the Potency was 6.31 µM (active).
In the case of `CCCc1nnc(NC(=O)c2nc(S(=O)(=O)Cc3cccc(C)c3)ncc2Cl)s1`, the “activity change, negative = inhibition” value is reported as -23.9% (inactive).
In the case of `O=C(NC1CCCCC1)c1ccc(CS(=O)Cc2ccccc2Cl)o1` (stereo not given), the Potency is reported as 12.6 µM (active).
In the case of `CCCc1cc(NCc2ccccn2)n2nc(C)c(-c3ccccc3)c2n1`, the Potency is reported as 5.62 µM (active).
With `O=C(c1cccs1)N1CCC(c2nc3c(nnn3Cc3c(Cl)cccc3Cl)c(=O)[nH]2)CC1` the Potency was 7.94 µM (active).
With `Cn1nc([N+](=O)[O-])nc1Sc1nnc(-c2ccccc2)o1` the Potency was 11.2 µM (active).
With `CCOC(=O)c1ccc2c(c1)n(CC)c(/C=C/N(C)c1ccccc1)[n+]2CC` the Potency was 0.447 µM (active).
For `Cc1ccc(C(=O)NC2CCCC2)cc1S(=O)(=O)N1CCCCC1`, the Potency was 11.2 µM (active).
In the case of `CCOc1ccc(-c2cc(C(=O)N/N=C(\C)c3cccnc3)c3ccccc3n2)c(OCC)c1`, the Potency is reported as 14.1 µM (active).
For `CCCCNC(=O)c1onc(CSc2ccc(Cl)cc2)c1C(=O)O`, the “activity change, negative = inhibition” value was -7.43% (inactive).
For `N=c1c2c(n(Cc3ccc(Cl)cc3)c3c1CCC3)CCC2`, the Potency was 0.562 µM (active).
For `COC(=O)C1=C(C)N(CC2CC2)C(=NCc2cc(OC)c(OC)c(OC)c2)N[C@H]1c1ccccc1`, the Potency was 12.6 µM (active).
With `COCCN1CCCC(CNCc2cn(C)nc2-c2ccc(Oc3ccccc3)cc2)C1` (stereo not given) the Potency was 7.94 µM (active).
In the case of `COc1ccc(-c2nc3c(c(=O)c4ccccc4n3C)c(=O)n2Cc2ccccc2)cc1`, the Potency is reported as 10 µM (active).
For `CCc1c(C)nc2nc(SCc3ccccc3Cl)[nH]n2c1=O`, the “activity change, negative = inhibition” value was -18.3% (inactive).
With `COc1ccc(OC)c(-c2nc(C(=O)NC3CCN(Cc4ccccc4)CC3)cc3c2[nH]c2ccccc23)c1` the Potency was 4.47 µM (active).
With `CCCN1CCC(NC(=O)CC2C(=O)NCCN2Cc2cccc(OC)c2)CC1` (stereo not given) the “activity change, negative = inhibition” value was -4.3% (inactive).
For `Cc1cc(C)nc(SCc2nnc(SCC(=O)Nc3nc(-c4ccccc4)cs3)n2C)n1`, the Potency was 14.1 µM (active).
In the case of `COc1ccc(NS(=O)(=O)c2cc(OCC(N)=O)c(C)cc2Cl)cc1`, the Potency is reported as 7.08 µM (active).
With `COc1cc(/C=N/NC(=S)Nc2cccc(S(=O)(=O)N(C)C)c2)cc(OC)c1O` the “activity change, negative = inhibition” value was -5.26% (inactive).
With `O=[N+]([O-])c1cccc(-c2c[n+]3c(n2-c2ccccc2)SCC3)c1` the Potency was 2.51 µM (active).
For `Cc1c(/C=N/Nc2nc3ccccc3[nH]2)c2ccccc2n1C`, the Potency was 0.708 µM (active).
With `O=C(CCN1C(=O)/C(=C\c2ccc(F)cc2)SC1=S)Nc1ccccc1` the “activity change, negative = inhibition” value was 7.17% (inactive).
In the case of `O=C(Nc1ccc(N2CCN(C(=O)c3ccco3)CC2)cc1)c1ccc(F)cc1`, the Potency is reported as 11.2 µM (active).
For `O=C(NNc1ccnc2cc(Cl)ccc12)C1CCCCC1`, the Potency was 0.891 µM (active).
With `Cc1ccccc1C1c2[nH]c3ccccc3c2CCN1Cc1cccn1-c1ncccn1` (stereo not given) the Potency was 12.6 µM (active).
In the case of `CCOC(=O)c1c(CS(=O)(=O)c2ccccc2)n(C)c2cc(Br)c(O)cc12`, the Potency is reported as 12.6 µM (active).
For `Cc1oc(=O)c(NC(=O)c2ccc(Cl)cc2)cc1C(=O)c1ccccc1`, the “activity change, negative = inhibition” value was -5.78% (inactive).
For `O=C(NCc1ccc2c(c1)OCO2)c1nc(S(=O)(=O)Cc2ccccc2)ncc1Cl`, the “activity change, negative = inhibition” value was -8.24% (inactive).
With `O=C(CSc1nnc(NC(=O)c2ccccc2[N+](=O)[O-])s1)NCC1CCCO1` (stereo not given) the “activity change, negative = inhibition” value was 5.45% (inactive).
For `COc1ccc(C(=O)NCC(=O)N/N=C(C)\C=C\c2ccccc2)cc1OC`, the “activity change, negative = inhibition” value was -5.66% (inactive).
With `CCOC(=O)c1c(S(=O)(=O)NCC(=O)N2CCN(c3ccccc3OC)CC2)c(C)n(C)c1C` the Potency was 12.6 µM (active).
For `S=C(Nc1ccccc1Cl)N(Cc1ccccc1)Cc1cccnc1`, the Potency was 12.6 µM (active).
In the case of `CCOc1ccc2c(c1)C(N(CCN1CCOCC1)C(=O)Nc1ccccc1)CC(C)(C)O2` (stereo not given), the Potency is reported as 12.6 µM (active).
With `O=C(Cc1cccc2ccccc12)Nc1ccccc1C(=O)O` the “activity change, negative = inhibition” value was -14.9% (inactive).
For `COc1ccc(S(=O)(=O)N/N=C(/C)c2ccco2)cc1`, the “activity change, negative = inhibition” value was -6.45% (inactive).
With `O=C(c1ccc2c(c1)N(Cc1cccc(Cl)c1)C(=O)c1ccccc1S2(=O)=O)N1CCN(c2ccccn2)CC1` the Potency was 3.98 µM (active).
With `O=S(=O)(c1ccc(Cl)c(NC(=S)N/N=C/c2ccc(O)cc2)c1)N1CCOCC1` the Potency was 11.2 µM (active).
With `N#Cc1cc(Oc2cccc3cccnc23)c(-n2nnc3ccccc32)cc1C#N` the Potency was 5.01 µM (active).
For `CSc1ccc(CNc2cccc3ccccc23)cc1`, the “activity change, negative = inhibition” value was -25.2% (inactive).
In the case of `CC(=O)Oc1ccc(-c2csc(Nc3cccnc3)n2)cc1`, the “activity change, negative = inhibition” value is reported as 11% (inactive).
With `CCCCc1nc2cc(C(=O)N3CCN(c4nc(C)cnc4C)CC3)ccc2o1` the Potency was 12.6 µM (active).
For `S=c1[nH]nc(-c2cc(-c3ccccc3)n[nH]2)n1/N=C/C(Br)=C/c1ccccc1`, the Potency was 6.31 µM (active).
With `CCN1CCCC1CNC(=O)CS(=O)(=O)Cc1nc(-c2ccccc2C)oc1C` (stereo not given) the Potency was 11.2 µM (active).
For `CCC(C(=O)Nc1sc(C(N)=O)c(C)c1C(=O)OC)c1ccccc1` (stereo not given), the Potency was 12.6 µM (active).
In the case of `COc1cccc(NC(=O)CSc2nc3n[nH]c(C)c3c(=N)n2-c2cccc(OC)c2)c1`, the Potency is reported as 7.94 µM (active).
With `O=C(NC1CC1)C1=C[C@@H](C2CCCCC2)C[C@@H](OCc2ccc(CO)cc2)O1` the Potency was 12.6 µM (active).
For `Cc1ccc(S(=O)(=O)Nc2cc(=O)[nH]c(SCc3ccc(Cl)cc3)n2)cc1`, the Potency was 11.2 µM (active).
With `C[N+]1(CCCCSc2ccc(O)cc2)CCCCC1` the Potency was 7.08 µM (active).
For `CCN(C(=O)c1cc2c(=O)n3ccccc3nc2n1CCCOC)C1CCCCC1`, the Potency was 12.6 µM (active).
In the case of `Cc1cccc(N(C)C(=O)CN(C)S(=O)(=O)c2ccc3c(c2)c(=O)n(C)c(=O)n3C)c1`, the Potency is reported as 12.6 µM (active).
For `CCN1C(=O)c2ccccc2Sc2ccc(C(=O)NCCCN3CCCCC3)cc21`, the Potency was 12.6 µM (active).
In the case of `O=c1c(Cl)c(Cl)cnn1Cc1nnc(-c2ccc(Cl)cc2)o1`, the Potency is reported as 14.1 µM (active).
For `O=C(NCc1ccccn1)Nc1cc(Cl)ccc1Cl`, the Potency was 5.01 µM (active).
With `O=C(Nc1cccc(S(=O)(=O)NCc2ccco2)c1)c1cc(-c2ccc(F)cc2)nc2ccccc12` the “activity change, negative = inhibition” value was -0.526% (inactive).
In the case of `O=C1/C(=C/c2ccc(Cl)cc2)SC(=S)N1CCC(=O)N1CCCCC1CCO` (stereo not given), the Potency is reported as 15.8 µM (active).
With `O=[N+]([O-])c1cncc([N+](=O)[O-])c1Nc1cccc(O)c1` the Potency was 12.6 µM (active).
For `COc1ccc(Nc2nnc(-c3ccccc3)c3ccccc23)cc1C(=O)N1CCCCC1`, the Potency was 7.94 µM (active).

Reference: PubChem BioAssay AID504850 (National Center for Advancing Translational Sciences (NCATS), 2011)
On the % scale 0 is the no-effect control and ±100 the full control effect; potency means the concentration at half of the fitted maximal effect.
